From PubChem BioAssay (EPA / NIEHS)
Several values for one entry are separate records, joined by “and”; a condition that tells them apart may be missing. Identical values can stand only once. Inconclusive results are not listed. More than one record can exist for a structure, and the calls need not agree. Activity calls are given as the source filed them. How the source made its calls, unless noted: active means hit-call score of the fitted dose curve at least 0.9, where 1 is the maximum; inactive means score below 0.9.

Columns and labels:
[1] = BSK_BT_Bcell_Proliferation: Viability Assessment in the BioMAP Diversity Plus: BT Assay for B cell Proliferation (AID 2284227); settings: primary human B cells with PBMC
Procedure, shortened: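 Using a human primary B cell–PBMC co-culture, the assay measures total protein by sulforhodamine B absorbance as a gauge of proliferation after 72 h. Analysis followed the positive fitting direction with DMSO as baseline.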

[2] = read-out: Interleukin 6 (IL6), IL6 (gene 3569); assay: BSK_BT_xIL6: BioMAP Diversity Plus: BT Assay for Interleukin 6 (IL6) Biomarker Activity (AID 2284228); settings: primary human B cells with PBMC
Procedure, shortened: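 Human B cell/PBMC co-culture; secreted IL-6 quantified by Luminex xMAP 24 h after chemical dosing, fitted relative to DMSO. Parallel PBMC viability by Alamar Blue after 1 h pretreatment, 20 ng/mL SEB and TSST-1, 90 h incubation.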

[3] = read-out: Interleukin 17A (IL17A), IL17A (gene 3605); assay: BSK_BT_xIL17A: BioMAP Diversity Plus: BT Assay for Interleukin 17A (IL17A) Biomarker Activity (AID 2284229); settings: primary human B cells with PBMC
Procedure, shortened: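 Co-culture of human B cells and PBMC, dosed for 24 h in 96-well format. Secreted IL-17A measured with Luminex xMAP; gain-direction fitting against DMSO as baseline.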

[4] = read-out: Tumor necrosis factor (Homo sapiens) (UniProt P01375); assay: BSK_BT_xTNFa: BioMAP Diversity Plus: BT Assay for Tumor necrosis factor alpha (TNF-alpha) Biomarker Activity (AID 2284230); settings: primary human B cells with PBMC
Procedure, shortened: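 Endpoint derived in the positive direction versus DMSO vehicle. Cells: B cells together with PBMC, exposed 24 h before TNF-alpha in the medium was read on the Luminex xMAP platform.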

[5] = read-out: Vascular cell adhesion molecule 1 (VCAM1), VCAM1 (gene 7412); assay: BSK_MyoF_VCAM1: BioMAP Diversity Plus: MyoF Assay for Vascular cell adhesion molecule 1 (VCAM1) Biomarker Activity (AID 2284231); settings: primary human lung fibroblasts
Procedure, shortened: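 Primary human lung fibroblasts (BioMAP MyoF system) dosed with chemical, VCAM-1 measured by ELISA 24 hours later. Fitted in the positive direction against DMSO; parallel SRB staining assessed cytotoxicity.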

[6] = read-out: Collagen I, COL1A1 (gene 1277); assay: BSK_MyoF_CollagenI: BioMAP Diversity Plus: MyoF Assay for Collagen I Biomarker Activity (AID 2284238); settings: primary human lung fibroblasts
Procedure, shortened: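 Primary human lung fibroblasts (MyoF system) treated 24 h; Collagen I quantified by ELISA and fitted in positive direction against DMSO. Parallel SRB total-protein staining assessed overt cytotoxicity.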

[7] = read-out: Collagen III, COL3A1 (gene 1281); assay: BSK_MyoF_CollagenIII: BioMAP Diversity Plus: MyoF Assay for Collagen III Biomarker Activity (AID 2284239); settings: primary human lung fibroblasts
Procedure, shortened: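 Primary human lung fibroblasts (BioMAP MyoF system) exposed 24 h. Collagen III measured by ELISA; positive-direction fit relative to DMSO.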

[8] = CCTE_Mundy_HCI_hNP1_Casp3_7: CCTE's Caspase-Glo 3/7 Assay in human neuroprogenitor cells for Apoptosis, Mundy Lab (AID 2284240)
Procedure, shortened: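 Luminescent caspase-3/7 readout, 26.5 h post-dose, in human neural progenitor cells from WA09 embryonic stem cells. Cells grew 40–44 h at 37 °C, 5% CO2 before chemical addition. Activity analysed as signal increase over DMSO baseline.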

[9] = CCTE_Mundy_HCI_hNP1_CellTiter: CCTE's Cell Titer-Glo 2 Assay in human neuroprogenitor cells for Viability, Mundy Lab (AID 2284241; active means hit-call score of the fitted dose curve at least 0.9, where 1 is the maximum)
Procedure, shortened: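 Viability read as luminescent ATP content (CellTiter-Glo, 30 min room temperature) twenty-four hours after dosing, relative to DMSO. Cells: WA09-derived hNP1 neuroprogenitors on poly-L-ornithine/laminin, plated 40 to 44 hours before chemical.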

[10] = read-out: Interleukin 17F (IL17F), IL17F (gene 112744); assay: BSK_BT_xIL17F: BioMAP Diversity Plus: BT Assay for Interleukin 17F (IL17F) Biomarker Activity (AID 2284243); settings: primary human B cells with PBMC
Procedure, shortened: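 Human PBMC co-cultured with B cells, compound exposure 24 h; secreted IL-17F quantified by Luminex xMAP, referenced to DMSO control. PBMC viability measured in parallel by Alamar Blue reduction.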

[11] = read-out: Actin alpha 1 (ACTA1), ACTA1 (gene 58); assay: BSK_MyoF_ACTA1: BioMAP Diversity Plus: MyoF Assay for Actin alpha 1 (ACTA1) Biomarker Activity (AID 2284244); settings: primary human lung fibroblasts
Procedure, shortened: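 MyoF fibroblast system (human lung); a-SMA quantified via ELISA at 24 h; DMSO-normalised, gain-of-signal endpoint.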

[12] = read-out: Interleukin 2 (IL2), IL2 (gene 3558); assay: BSK_BT_xIL2: BioMAP Diversity Plus: BT Assay for Interleukin 2 (IL2) Biomarker Activity (AID 2284245); settings: primary human B cells with PBMC
Procedure, shortened: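 Co-cultures of primary human B cells and PBMC are treated with chemical and sampled at 24 h. IL-2 secretion is quantified by Luminex xMAP, with DMSO-treated wells as baseline.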

[13] = read-out: Basic fibroblast growth factor (bFGF), FGF2 (gene 2247); assay: BSK_MyoF_bFGF: BioMAP Diversity Plus: MyoF Assay for Basic fibroblast growth factor (bFGF) Biomarker Activity (AID 2284246); settings: primary human lung fibroblasts
Procedure, shortened: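 Fibroblasts from human lung, 24 h dosing. bFGF by ELISA; gain of signal over DMSO.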

[14] = read-out: Collagen IV, COL4A1 (gene 1282); assay: BSK_MyoF_CollagenIV: BioMAP Diversity Plus: MyoF Assay for Collagen IV Biomarker Activity (AID 2284247); settings: primary human lung fibroblasts
Procedure, shortened: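 Lung fibroblasts (human primary) treated with chemicals were assayed after 24 h for Collagen IV using an ELISA, with DMSO serving as negative control and baseline for a positive-direction fit.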

[15] = read-out: Monokine induced gamma interferon (MIG), CXCL9 (gene 4283); assay: BSK_KF3CT_MIG: BioMAP Diversity Plus: KF3CT Assay for Monokine induced gamma interferon (MIG) Biomarker Activity (AID 2284248); settings: primary human keratinocytes with fibroblasts
Procedure, shortened: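 Human keratinocyte–foreskin fibroblast co-culture; MIG measured by ELISA 24 h after chemical dosing, fitted upward versus DMSO. Cytotoxicity was assessed in parallel cultures by SRB total-protein staining read at 560 nm.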

[16] = read-out: Vascular cell adhesion molecule 1 (VCAM1), VCAM1 (gene 7412); assay: BSK_BF4T_VCAM1: BioMAP Diversity Plus: BF4T Assay for Vascular cell adhesion molecule 1 (VCAM1) Biomarker Activity (AID 2284249); settings: primary human bronchial epithelial cells with fibroblasts
Procedure, shortened: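 Cell-surface VCAM-1 quantified by ELISA after 24 h chemical exposure of human bronchial epithelial/dermal fibroblast co-cultures, with SRB staining in parallel wells for cytotoxicity; DMSO baseline, positive-direction fitting.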

[17] = read-out: Collagen I, COL1A1 (gene 1277); assay: BSK_hDFCGF_CollagenI: BioMAP Diversity Plus: hDFCGF Assay for Collagen I Biomarker Activity (AID 2284250); settings: primary human foreskin fibroblasts
Procedure, shortened: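 Readout: Collagen I by ELISA after 24 h compound treatment of primary human foreskin fibroblasts. Endpoint analysed for increases relative to DMSO; total protein by SRB in parallel wells flagged cytotoxicity.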

[18] = read-out: Plasminogen activator inhibitor-1 (PAI1), SERPINE1 (gene 5054); assay: BSK_KF3CT_PAI1: BioMAP Diversity Plus: KF3CT Assay for Plasminogen activator inhibitor-1 (PAI1) Biomarker Activity (AID 2284252); settings: primary human keratinocytes with fibroblasts
Procedure, shortened: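 In this co-culture of primary human keratinocytes and foreskin fibroblasts, PAI-1 was measured by ELISA at 24 h and fitted upward from DMSO.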

[19] = read-out: Monocyte Chemoattractant Protein-1 (MCP1), CCL2 (gene 6347); assay: BSK_IMphg_MCP1: BioMAP Diversity Plus: IMphg Assay for Monocyte Chemoattractant Protein-1 (MCP1) Biomarker Activity (AID 2284253); settings: primary human endothelial cells with macrophages
Procedure, shortened: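 ELISA readout of MCP-1 at 24 hours in IMphg co-cultures of venular endothelial cells and macrophages, normalised to DMSO; parallel cultures stained with sulforhodamine B for overt cytotoxicity.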

Chain of Tumor necrosis factor (Homo sapiens) (P01375 whole entry, looked up): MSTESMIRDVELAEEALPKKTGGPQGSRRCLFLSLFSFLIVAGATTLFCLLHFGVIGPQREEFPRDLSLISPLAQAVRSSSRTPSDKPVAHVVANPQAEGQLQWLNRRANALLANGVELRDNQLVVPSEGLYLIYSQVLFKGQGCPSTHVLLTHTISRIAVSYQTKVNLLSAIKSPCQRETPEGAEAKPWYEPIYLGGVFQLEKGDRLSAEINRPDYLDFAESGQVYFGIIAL

## NC(O)(C(F)(F)F)C(F)(F)F
[1]
  outcome: inactive
[2]
  outcome: inactive
[3]
  outcome: inactive
[4]
  outcome: inactive
[5]
  outcome: inactive
[6]
  outcome: inactive
[7]
  outcome: inactive
[8]
  outcome: inactive
[9]
  outcome: inactive
[10]
  outcome: inactive
[11]
  outcome: inactive
[12]
  outcome: inactive
[13]
  outcome: inactive
[14]
  outcome: inactive
[15]
  outcome: inactive
[16]
  outcome: inactive
[17]
  outcome: inactive
[18]
  outcome: inactive
[19]
  outcome: inactive

## CCN(CC)c1ccc2c(c1)Oc1cc(N(CC)CC)ccc1C21OC(=O)c2ccccc21
[1]
  AC50: 6.1 µM (active)
[2]
  AC50: 10 µM (active)
[3]
  outcome: inactive
[4]
  outcome: inactive
[5]
  outcome: inactive
[6]
  outcome: inactive
[7]
  outcome: inactive
[10]
  outcome: inactive
[11]
  outcome: inactive
[12]
  outcome: inactive
[13]
  outcome: inactive
[14]
  outcome: inactive

## CO[Si](C)(CCC(F)(F)C(F)(F)C(F)(F)C(F)(F)C(F)(F)C(F)(F)F)OC
[1]
  outcome: inactive
[2]
  outcome: inactive
[3]
  outcome: inactive
[4]
  outcome: inactive
[5]
  outcome: inactive
[6]
  outcome: inactive
[10]
  outcome: inactive
[11]
  outcome: inactive
[12]
  outcome: inactive
[13]
  outcome: inactive
[14]
  outcome: inactive
[15]
  outcome: inactive
[16]
  outcome: inactive
[17]
  outcome: inactive
[18]
  outcome: inactive
[19]
  outcome: inactive

## Cc1cc(C)c(O)c(C(C)(C)C)c1
[1]
  outcome: inactive
[2]
  outcome: inactive
[3]
  outcome: inactive
[4]
  outcome: inactive
[5]
  AC50: 34.2 µM (active)
[6]
  AC50: 30.6 µM (active)
[10]
  outcome: inactive
[11]
  AC50: 29.8 µM (active)
[12]
  outcome: inactive
[13]
  AC50: 36.8 µM (active)
[14]
  AC50: 32.4 µM (active)

## CCN(CCO)S(=O)(=O)C(F)(F)C(F)(F)C(F)(F)C(F)(F)C(F)(F)C(F)(F)C(F)(F)C(F)(F)F
[1]
  AC50: 46.4 µM (active) and 30 µM (active)
[2]
  AC50: 41.8 µM (active) and 46.8 µM (active)
[3]
  AC50: 20.2 µM (active) and 21.2 µM (active)
[4]
  AC50: 21.7 µM (active) and 30 µM (active)
[5]
  AC50: 12.6 µM (active) and 13 µM (active)
[6]
  AC50: 19.9 µM (active) and 20.3 µM (active)
[7]
  AC50: 18.9 µM (active) and 23.2 µM (active)
[8]
  outcome: inactive
[9]
  outcome: inactive
[10]
  AC50: 13 µM (active) and 12.6 µM (active)
[11]
  AC50: 19.5 µM (active)
  outcome: inactive
[12]
  AC50: 26.7 µM (active) and 25.7 µM (active)
[13]
  AC50: 43 µM (active)
  outcome: inactive
[14]
  outcome: inactive
[15]
  AC50: 22.7 µM (active) and 31.6 µM (active)
[16]
  outcome: inactive
[17]
  outcome: inactive
[18]
  AC50: 17.7 µM (active) and 8.86 µM (active)
[19]
  outcome: inactive

## O=S(=O)(Cl)C(F)(F)C(F)(F)C(F)(F)C(F)(F)C(F)(F)C(F)(F)C(F)(F)C(F)(F)F
[1]
  outcome: inactive
[2]
  outcome: inactive
[3]
  outcome: inactive
[4]
  AC50: 15.9 µM (active)
  outcome: inactive
[5]
  outcome: inactive
[6]
  outcome: inactive
[10]
  outcome: inactive
[11]
  outcome: inactive
[12]
  outcome: inactive
[13]
  outcome: inactive
[14]
  AC50: 41.1 µM (active) and 30.1 µM (active)
[15]
  outcome: inactive
[16]
  AC50: 30 µM (active)
  outcome: inactive
[17]
  outcome: inactive
[18]
  AC50: 25 µM (active) and 22.1 µM (active)
[19]
  outcome: inactive
